PubChem BioAssay (NCI)
This is part of a sample that, as a whole, favours compounds with a hit. Of some 79,000 tested, about 15% had one in any assay. Unmarked numbers belong to inactive results. The source made the active and inactive calls. Cut-off read from the data, not from the text of the source: active = growth inhibition above about 70%; inactive = the rest.

Assay: NCI Yeast Anticancer Drug Screen. Data for the bub3 strain (AID 167)
Conditions: S. cerevisiae bub3 mutant strain, at 5.0 µM (retest, dose inferred, filed as 0.5), stronger effect = higher value
Summary of the method: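 Readout: yeast growth inhibition, expressed relative to vehicle-only wells. The test organism is a mutant strain from a panel with lesions in DNA repair or checkpoint genes.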

SMILES	growth inhibition
O=C(c1ccc(Br)cc1)C1C(c2ccccc2)N1C1CCCCC1 (centres undefined)	4%
Cc1cccc2cc3ccccc3c[n+]12	-1%
Cc1ccc(P(=O)(c2ccc(C)cc2)c2ccc(C)cc2)cc1.Cc1ccc(P(=O)(c2ccc(C)cc2)c2ccc(C)cc2)cc1.[Cl][Sn]([Cl])([Cl])[Cl]	13%
c1ccc(P(CCP(c2ccccc2)c2ccccc2)CCP(c2ccccc2)c2ccccc2)cc1	96% (active)
O=[N+]([O-])c1cc2c([N+](=O)[O-])cccc2o1	7%
O=C1CCC[N]1[Hg][N]1CCCC1=O	99% (active)
Oc1c(Cl)c(Cl)c(Cl)c(Cl)c1Cl.[Cu+2]	11%
ClCCN(CCCl)c1ccc(C=NCCCCN=Cc2ccc(N(CCCl)CCCl)cc2)cc1	-10%
CC(C(=O)C1CCCCC1)[n+]1ccccc1 (centres undefined)	3%
CN(C)CC1CCCCC1=O (centres undefined)	-69%
CSc1nncc(=O)[nH]1.[Hg]	99% (active)
CNC(=O)N1CN(c2ccccc2)C2(CCN(CCCC(=O)c3ccc(F)cc3)CC2)C1=O	5%
O=C(OCc1ccccc1)C(C(Cl)c1ccccc1)N(Cc1ccccc1)Cc1ccccc1 (centres undefined)	-1%
O=C1C=C(Cl)C(=O)C=C1Cl	5%
CC(=O)[O][Hg][c]1ccccc1N	99% (active)
CCOP(=O)(Cc1cccc2ccccc12)OCC	14%
Nc1c(Cl)cccc1C(=O)O	3%
CC(=O)O[C@H]1CC[C@H]2[C@@H]3CCC4=CC(=O)CC[C@@H]4[C@H]3CC[C@]12C	1%
C1CC[N-]CC1.CC(=N\O)/C(C)=N/O.CC(=N\O)/C(C)=N/O.OC1[CH-]CCCC1.[Co+2]	13%
c1ccc(C(C(=Nc2ccc(Cc3ccc(N=C(C(c4ccccc4)c4ccccc4)N4CC4)cc3)cc2)N2CC2)c2ccccc2)cc1	5%

SMILES	growth inhibition
CCN(Cc1ccccc1)CC(O)c1ccc(Cl)c(Cl)c1 (centres undefined)	0%
CC(=O)OC1C(O)C(C)OC(OC2C(OC(=O)C3CCC4C(C3)OC3(CC(OC(=O)/C=C/c5ccccc5)C(C)CO3)C43CO3)OC(C)C(O)C2OC(C)=O)C1O (centres undefined)	6%
CCCCC(CC)CNP(=S)(NCC(CC)CCCC)NCC(CC)CCCC (centres undefined)	-5%
Oc1c(-c2ccccc2)cc(-[n+]2c(-c3ccccc3)cc(-c3ccccc3)cc2-c2ccccc2)cc1-c1ccccc1	99% (active)
Cc1ccc([C@H]2N[C@@H]2c2ccccn2)cc1	-4%
CC[CH2][Sn]([CH2]CC)([CH2]CC)[CH2]CCBr	99% (active)
O=[N+]([O-])c1cc(S(=O)(=O)F)ccc1S	-59%
CCCCN(CCCC)CCc1ccc(OC(=O)c2ccc(N)cc2)cc1	50%
Cc1ccc(C(=O)OC(C(=O)O)C(OC(=O)c2ccc(C)cc2)C(=O)O)cc1 (centres undefined) (tested in a mixture with another compound)	-10%
N#C[S-].[Ce+3].c1ccc(-c2ccccn2)nc1.c1ccc(-c2ccccn2)nc1.c1ccc(-c2ccccn2)nc1	55%
Nc1nc(N)c(-c2ccc(Cl)c(Cl)c2)c(CCc2ccc(CNC(=O)c3ccc(S(=O)(=O)F)cc3)cc2)n1	-17%
CC1C2C=CC1C(c1c3ccc(=O)c(O)c-3oc3c(O)c(O)ccc13)C2C(=O)O (centres undefined)	9%
O=C(O)CN(CCN(CC(=O)O)CC(=O)O)CC(=O)O	10%
O=S(=O)(F)c1ccc(Cl)cc1C[P+](c1ccccc1)(c1ccccc1)c1ccccc1	12%
Oc1ccc2ccccc2c1O	32%
COC1=[C]([Hg][Br])C(OC)OC1OC (centres undefined)	99% (active)
Nc1nc(CCl)cs1	-4%
CCC(C)N1CN(c2ccccc2)C2(CCN(CCCC3(c4ccc(F)cc4)OCCO3)CC2)C1=O (centres undefined)	-2%
COc1ccc(NP(=S)(Nc2ccc(OC)cc2)c2ccccc2)cc1	-1%
